Measurements: PubChem BioAssay AID504861 (Broad Institute, 2011)
Screen size: about 1,200 compounds; about 290 (24%) were called active. Inconclusive results (about 3%) are left out.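 How the source made its calls: active means compounds lowering cell viability signal with fitted half-maximal concentration at most ten times their highest tested concentration; inconclusive means flat fit with 30 to 70% signal loss, or poor fit; inactive means the rest.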 A selection follows. Entries with a potency or affinity are not part of this list.

Assay: cytotoxicity in HEK293T cells – cell-based, CellTiter-Glo luminescence, cherry-picks, cytotoxicity control for LMP1 NF-kB inhibitor project, dose response (AID 504861)
Details: HEK293T viability, CellTiter-Glo ATP luminescence, 48 h; series mostly up to 26 µM

Row | SMILES | outcome
1 | CCn1c2ccccc2c2cc(/C=N/NC(=O)c3ccncc3)ccc21 | inactive
2 | COc1ccc(CCNC(=O)c2nnn(-c3ccc4c(c3)OCCO4)c2N)cc1OC | inactive
3 | CNS(=O)(=O)c1cccc(C(=O)OCC(=O)c2ccc3c(c2)OCCO3)c1 | inactive
4 | O=C(c1noc2c1CCCC2)N1CCCCC1 | inactive
5 | CC[C@H]1OC(=O)[C@H](C)[C@@H](O[C@H]2C[C@@](C)(OC)[C@@H](O)[C@H](C)O2)[C@H](C)[C@@H](O[C@@H]2O[C@H](C)C[C@H](N(C)C)[C@H]2O)[C@](C)(O)C[C@@H](C)C(=NOCOCCOC)[C@H](C)[C@@H](O)[C@]1(C)O | inactive
6 | COc1cc2c(cc1OC)-c1cc(Nc3ccc4c(c3)OCCO4)nc(=O)n1CC2 | inactive
7 | Cc1nc2ncccn2c1-c1csc(Nc2ccccc2)n1 | inactive
8 | CCOC(=O)C1=C(C)NC(C)=C(C(=O)OCC)C1c1cn(-c2ccccc2)nc1-c1ccco1 | inactive
9 | COCCn1c(SCCN2CCOCC2)nc2c1c(=O)[nH]c(=O)n2C | inactive
10 | Cc1cccc(NC(=O)c2cnc3ccccn3c2=O)c1 | inactive
11 | CC(C)c1nnc(NC(=O)c2ccc(N3C(=O)CCC3=O)cc2)s1 | inactive
12 | COc1ccc(-n2c(SCC(=O)Nc3cc(C)on3)nc3c(c2=O)SCC3)cc1 | inactive
13 | COc1ccc(/C=N/N=C/c2ccc(OC)c(OC)c2)cc1OC | inactive
14 | COc1cc(/C=C2/SC(=S)N(Cc3ccccc3)C2=O)ccc1OCC(=O)O | inactive
15 | CCOCCCn1c(=S)[nH]c2ncccc2c1=O | inactive
16 | O=c1c2c(nc3c(-c4ccc(Cl)cc4)c[nH]n13)CCCC2 | inactive
17 | CC(=NNC(=S)N1CCCCCC1)c1cccc2cccnc12 | inactive
18 | CC1=C(CC(=O)O)c2cc(F)ccc2C1=Cc1ccc(S(C)(=O)=O)cc1 | inactive
19 | COc1ccc(OC)c(CCNC(=O)CCn2nc(C)c3c(C)n(-c4ccccc4)nc3c2=O)c1 | inactive
20 | COCCn1c(C)cc(C(=O)COC(=O)C23CC4CC(CC(O)(C4)C2)C3)c1C | inactive
21 | CC1CCc2nc(N)c(C#N)c(-c3cccnc3)c2C1 (centres undefined) | inactive
22 | N#CCN(N=Nc1ccccc1)c1ccccc1 | inactive
23 | CC(NC(=O)CCOc1ccccc1)c1ccccc1 (centres undefined) | inactive
24 | C[C@@H](OC(=O)c1[nH]cnc1C(=O)N1CCc2ccccc2C1)c1ccccc1 | inactive
25 | COc1cccc(-c2nnc(NC(=O)c3ccc(S(=O)(=O)N(CC(C)C)CC(C)C)cc3)o2)c1 | inactive
26 | CCn1c2ccccc2c2cc(/C=N/n3cnnc3)ccc21 | inactive

Row | SMILES | outcome
27 | C=CC[N+](C)(C)C/C(Cl)=C(\Cl)c1ccccc1 | inactive
28 | O=[N+]([O-])c1ccc(Cl)c(S(=O)(=O)NCC2CCCO2)c1 (centres undefined) | inactive
29 | c1ccc2c(-c3ccncc3)c[nH]c2c1 | inactive
30 | COc1cc(/C=N/NC(=O)c2cc(C34CC5CC(CC(C5)C3)C4)[nH]n2)ccc1O | inactive
31 | Cc1ccccc1CC(=O)NCc1cccnc1 | inactive
32 | Oc1ccccc1C=NN=Cc1c(O)ccc2ccccc12 | inactive
33 | CCn1c2ccccc2c2cc(/C=N/NC(=O)c3cc(O)cc(O)c3)ccc21 | inactive
34 | c1nc(NCc2ccc3c(c2)OCO3)c2cc(-c3ccoc3)ccc2n1 | inactive
35 | Oc1c(N=NC(=S)Nc2ccccc2F)c2ccccc2n1Cc1ccccc1F | inactive
36 | CCS(=O)(=O)c1nnnn1-c1ccccc1S(C)(=O)=O | inactive
37 | O=C1c2ccccc2C(=O)c2cc(N3CCCCC3)ccc21 | inactive
38 | O=C(NC(c1ccc(Cl)cc1)c1cc(Cl)c2cccnc2c1O)c1cccnc1 (centres undefined) | inactive
39 | CC(C)c1cc(NC(=O)c2ccccc2)cc(C(C)C)c1O | inactive
40 | Nc1cc2ccncc2c2ccccc12 | inactive
41 | CC1=C(C)C(OCCCl)N(c2cc(O)c(Cl)cc2F)C1=O (centres undefined) | inactive
42 | Cc1ccc(N2CCCCn3c2nc2c3c(=O)n(CC(=O)O)c(=O)n2C)cc1 | inactive
43 | Nc1ncnc(N2CCc3ccccc32)c1[N+](=O)[O-] | inactive
44 | COc1ccc(-c2cc3c(=O)n(CC(=O)NCCCN4CCN(Cc5ccccc5)CC4)ncn3n2)cc1 | inactive
45 | Cc1ccccc1C(=O)N1CCN(c2ccc(NC(=O)c3cccs3)cc2)CC1 | inactive
46 | COc1nc(Nc2nc3ccccc3c(=O)[nH]2)nc2ccc(C)cc12 | inactive
47 | COc1ccc2cc3c(N)nn(C(=O)c4ccccc4[N+](=O)[O-])c3nc2c1 | inactive
48 | O=C(O)c1c2c(nc3ccccc13)/C(=C/c1ccc(O)cc1)CC2 | inactive
49 | Cc1nn(CCCC(=O)Nc2cccnc2Cl)c(C)c1[N+](=O)[O-] | inactive
50 | COCCN1Cc2cccc(C(=O)N3CCN(c4cc(C)ccc4C)CC3)c2C1=O | inactive
51 | CCOC(=O)[C@H]1[C@H]2COc3ccc(OC)cc3[C@@H]2N2C(=O)CN(C)C(=O)[C@@]12C | inactive
52 | CCn1nc(C(=O)Nc2nc(-c3ccccn3)cs2)c2ccccc2c1=O | inactive

Row | SMILES | outcome
53 | O=C(CN1C(=O)c2ccccc2S1(=O)=O)c1ccccc1 | inactive
54 | COc1cc(C2NC(=O)NC(C)=C2C(=O)OC2CCCC(C)C2)cc(Br)c1O (centres undefined) | inactive
55 | O=C(c1ccco1)N1CCN(S(=O)(=O)/C=C/c2ccccc2)CC1 | inactive
56 | CCCN(CCC)S(=O)(=O)c1ccc(C(=O)Nc2nnc(-c3cc(OC)cc(OC)c3)o2)cc1 | inactive
57 | S=C(N/N=C/c1ccc2ncccc2c1)Nc1cccnc1 | inactive
58 | COc1cc(/C=N/NC(=S)Nc2cccc(C(=O)O)c2)ccc1O | inactive
59 | COc1ccc(CNC(=O)N2[C@H]3CC[C@@H]2C=C(c2ccc(F)cc2OCc2ccccc2)C3)cc1OC | inactive
60 | CCOc1cccc(CNc2nnnn2C)c1 | inactive
61 | Cn1c(=O)[nH]c(=O)c2c1nc(CN1CCOCC1)n2CCCc1ccccc1 | inactive
62 | O=C(c1ccc(C#CC2(O)CCCCC2)cc1)N1CCN(C(c2ccccc2)c2ccccc2)CC1 | inactive
63 | CN(CC(=O)Nc1cccnc1)S(=O)(=O)c1ccc(Br)cc1 | inactive
64 | CC1CCN(c2ccc(-c3ccc(NC(=O)C(F)(F)F)cc3)nn2)CC1 | inactive
65 | Cc1ccc(-c2cc(N)n3nc(-c4ccc(C)cc4)cc3n2)cc1 | inactive
66 | COc1ccc(S(=O)(=O)NC(CC(=O)NCc2ccco2)C(C)C)cc1 (centres undefined) | inactive
67 | CC(=O)Nc1ccc(S(=O)(=O)N2CCCC2)cc1 | inactive
68 | CC(=O)Nc1nc(C)c(-c2csc(Nc3cccc([N+](=O)[O-])c3)n2)s1 | inactive
69 | Nc1ccn([C@@H]2O[C@H](CO)[C@@H](O)C2O)c(=O)n1 (some centres undefined) | inactive
70 | CCOC(=O)N1CCN(C(=O)C2CCC(=O)N(Cc3ccccc3OC)C2)CC1 (centres undefined) | inactive
71 | Cc1csc(NC(=O)c2ccc(N3CCCC3=O)cc2)n1 | inactive
72 | COc1ccc(/C=C2\SC(=O)N(CCCC(=O)Nc3ccc(C(=O)O)cc3)C2=O)cc1 | inactive
73 | O=C1/C(=C/c2ccncc2)SC(=S)N1Cc1ccccc1 | inactive
74 | COc1ccccc1NC(=O)CC(c1ccc(OC(C)C)cc1)c1ccccc1OC (centres undefined) | inactive
75 | Brc1ccc(-c2csc(N3CCCCCC3)n2)cc1 | inactive
76 | CC(C)(O)C#Cc1ccc([C@@H]2C[C@H]3CN(c4ccccc4)C(=O)[C@]34CCCN24)s1 | inactive
77 | CN(C1CCCCC1)S(=O)(=O)c1ccc(C(=O)N2CCN(c3nc4ccccc4s3)CC2)cc1 | inactive
78 | Cc1cccc(NC(=S)N=Nc2c(O)n(C)c3ccc(S(=O)(=O)N4CCOCC4)cc23)c1 | inactive

Row | SMILES | outcome
79 | CC(CCc1ccco1)N(C)S(=O)(=O)c1csc(C(N)=O)c1 (centres undefined) | inactive
80 | CCC(=O)NC(c1ccc(C)cc1)c1cc(Cl)c2cccnc2c1O (centres undefined) | inactive
81 | O=C(Nc1ccncc1)OCc1ccccc1 | inactive
82 | CS(=O)(=O)N(CC(=O)Nc1ccc(F)cc1F)C1CCCCC1 | inactive
83 | COc1ccc(-c2cc3nc4n(c(=O)c3s2)CCC4)cc1 | inactive
84 | O=C(N/N=C(/CC(=O)c1cccs1)C(F)(F)F)c1ccc(O)cc1 | inactive
85 | CC(C)(C)c1ccc(C(=O)N2CCC(=O)N(C(CO)Cc3ccccc3)CC2)cc1 (centres undefined) | inactive
86 | COc1ccc(-n2c(C)c(C(C)=O)c3cc(OC(C)=O)ccc32)cc1 | inactive
87 | O=c1nc(N/N=C/C=C/c2ccccc2)cn[nH]1 | inactive
88 | COc1ccc2cc3c(N)nn(C(=O)c4cccc([N+](=O)[O-])c4)c3nc2c1 | inactive
89 | CCCc1cc(=O)[nH]c(SCC(=O)NC2CCCCC2)n1 | inactive
90 | O=Cc1cc(OCc2ccccc2)ccc1[B-](F)(F)F | inactive
91 | C[C@@H]1CN([C@@H](C)CO)S(=O)(=O)c2ccc(/C=C/c3ccccc3)cc2O[C@@H]1CN(C)Cc1ccc(C(=O)O)cc1 | inactive
92 | c1csc(CNc2ncnc3ccc(-c4ccoc4)cc23)c1 | inactive
93 | CC(=O)OCC(=O)[C@@]1(O)CC[C@H]2[C@@H]3CCC4=CC(=O)CC[C@]4(C)[C@H]3[C@@H](O)C[C@@]21C | inactive
94 | O=C(NCCc1ccccc1)c1ccccc1Cl | inactive
95 | COc1ccccc1-c1nnc(Sc2nc([N+](=O)[O-])nn2C)o1 | inactive
96 | Cc1ccc(NC(=O)/C=N/OCC(=O)NCc2ccccc2Cl)cc1 | inactive
97 | CSc1ccccc1C(=O)N1CCC2(CC1)CC(=O)c1ccccc1O2 | inactive
98 | CSc1nc(N)nc(SCC(=O)C23CC4CC(CC(C4)C2)C3)c1C#N | inactive
99 | COc1cc2c(=O)n(CC3CCCO3)c(=O)n(CC(=O)Nc3cccc(Cl)c3)c2cc1OC (centres undefined) | inactive
100 | O=[N+]([O-])c1ccc(/C=N/Nc2cc(Cl)nc(-c3ccccc3)n2)cc1 | inactive
101 | Cc1nn(C(C)(C)C)c(C)c1/C=N/OC(=O)Nc1ccc(Cl)c(Cl)c1 | inactive
102 | COc1ccc(-c2csc3ncnc(NCCN4CCOCC4)c23)cc1 | inactive
103 | COc1ccc2cc(-c3cc(C(=O)OCC(=O)NC4CCS(=O)(=O)C4)c4ccccc4n3)ccc2c1 (centres undefined) | inactive
104 | CCOc1ccc(-c2cc(C(=O)N/N=C/c3ccc(O)cc3)c3ccccc3n2)cc1 | inactive
